ULK1 primary – ULK1 kinase inhibitors, primary screen, biochemical, AlphaScreen. Serine/threonine-protein kinase ULK1 (Homo sapiens), O75385. AlphaScreen Atg13 phosphorylation by ULK1, luminescence. inhibition, % at 5.96 µM. actives 1.9% (n = 30,000). AID 1259251, 2017; in the data active means inhibition above about 43%;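 further: 0% = median of compound wells and 100% = no enzyme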
ASK1 inh – ASK1 kinase inhibitors, primary screen, biochemical, AlphaScreen; Mitogen-activated protein kinase kinase kinase 5 (Homo sapiens), Q99683; actives 0.99% (n = 22,000); AID 1159602, 2016; AlphaScreen MKK6 phosphorylation by ASK1, luminescence; inhibition, % at 7.44 µM; in the data active means inhibition above about 35%;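 further: 0% = median of compound wells and 100% = no enzyme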
* marks the source's active call; other numbers are inactive results. Sampled rows, rich in hits. Any-hit rate of the full collection: about 2.4%.

For COc1cc(Nc2ncnc3nc(-c4ccc(C(N)=O)cc4)[nH]c23)cc(OC)c1OC the results were ULK1 primary 6 and ASK1 inh 25.
Screening O=C(/C(=C\c1ccc(OCc2ccccc2)cc1)n1ccccc1=O)N1CCOCC1 returned ULK1 primary -22.
OCCNc1cc(N2CCC(N3CCOCC3)CC2)ncn1 was read as ULK1 primary -10 and ASK1 inh -24.
`CCC(=O)c1c(O)cc(O)cc1O` gave ULK1 primary 62*.
Screening COc1cc(/C=C/C(=O)N2CCCCCCC2)cc(OC)c1OC returned ULK1 primary 10.
CNC(=O)c1ccccc1Nc1cc(Nc2ccc3[nH]c(=O)oc3c2)ncc1C(F)(F)F was read as ULK1 primary 79* and ASK1 inh -10.
For CSc1ccc(/C=C(/NC(=O)c2ccccc2)C(=O)NCCO)cc1 the results were ULK1 primary -3.
Screening CS(=O)(=O)Nc1ccc(-c2ccnc(Nc3ccc(-n4ccnn4)cc3)n2)cc1 returned ULK1 primary 66* and ASK1 inh -28.
For CCNc1nc(Nc2ccc(N3CCOCC3)cc2)c2cc(OC)c(OC)cc2n1 the results were ULK1 primary 7 and ASK1 inh 43*.
For CC(C)(O)c1ccccc1CC[C@@H](SCC1(CC(=O)O)CC1)c1cccc(/C=C/c2ccc3ccc(Cl)cc3n2)c1 the results were ULK1 primary 43*.
FC(F)(F)c1cnc(Oc2ccc(N3CCNCC3)cc2)cc1Nc1ccccc1-c1ncn[nH]1 was read as ULK1 primary 5 and ASK1 inh -14.
Screening COc1cc2nc(Nc3ccc(N4CCOCC4)cc3)nc(NCCCN3CCCC3=O)c2cc1OC returned ULK1 primary 21 and ASK1 inh 17.
Screening O=C(Nc1ccc2c(c1)OCO2)c1cccc(Nc2ccncn2)n1 returned ULK1 primary 10 and ASK1 inh 20.
CCC(=O)Nc1cc(C)nn1-c1nc(C)c(C)c(=O)[nH]1 was read as ULK1 primary 3.
For COc1cc2nc(Nc3ccc(-n4ccnc4)cc3)nc(Nc3ccc(N4CCOCC4)cc3)c2cc1OC the results were ULK1 primary -2 and ASK1 inh 17.
Screening CNC(=O)c1ccccc1Nc1cc(Nc2ccc(N3CCS(=O)CC3)cc2OC)ncc1C#N returned ULK1 primary 90* and ASK1 inh 22.
O=C(NCc1ccccc1)c1csc(N2CCc3ccccc3C2)n1 was read as ULK1 primary 9 and ASK1 inh -3.
CC(C)n1cnc2c(Nc3ccc(N4CCOCC4)cc3)nc(-c3cccc(N)c3)nc21 was read as ULK1 primary 26 and ASK1 inh 4.
For CCc1c[nH]c2ncnc(-c3ccc(NC(=O)Nc4cccc(C(=O)NC(C)C)c4)cc3)c12 the results were ULK1 primary 16 and ASK1 inh 18.
For COc1ccc2c(c1)CC(c1nc3cc(-c4cn[nH]c4C)ccc3c(=O)[nH]1)CO2 (centres undefined) the results were ULK1 primary -1 and ASK1 inh 7.
`COc1cc(Nc2nc(NCc3ccccc3)c3[nH]cnc3n2)cc(OC)c1OC` gave ULK1 primary 67* and ASK1 inh -19.
CC(=O)Nc1ccc(Nc2nc(-c3cccc(N)c3)nc3c2ncn3C(C)C)cc1 was read as ULK1 primary 35 and ASK1 inh 5.
`CC(=O)Nc1ccc(Nc2cc(Nc3ccncn3)ncn2)cc1` gave ULK1 primary 62* and ASK1 inh 11.
Screening O=C(NCc1nc2ccncc2[nH]1)c1ccc(O)cc1 returned ULK1 primary 5 and ASK1 inh -24.
COc1ccc(CCNc2nc(Nc3ccccc3)nc3c2ncn3C2CCCCC2)cc1 was read as ULK1 primary 6 and ASK1 inh 25.
Screening CCCCCCCCCCCCCCCC[N+](C)(C)Cc1ccccc1 returned ULK1 primary 48*.
Screening CC(C)n1cnc2c(NCC3CCCO3)nc(Nc3ccc(OC(F)(F)F)cc3)nc21 (centres undefined) returned ULK1 primary -20 and ASK1 inh -11.
For Cc1ncc2c(NCC3CCCO3)nc3ccccc3n12 (centres undefined) the results were ULK1 primary 10.
Nc1nc(Nc2ccc(Oc3ccccc3)cc2)cc(Nc2cccnc2)n1 was read as ULK1 primary 8 and ASK1 inh 23.
Cc1ccc(-c2ncn(-c3ccc(Nc4ncc(Cl)c(-c5cnn(C)c5)n4)cc3)n2)cn1 was read as ULK1 primary 7 and ASK1 inh 16.
`Cc1cncc2cccc(NC3CCN(C(=O)[C@H](C)O)CC3)c12` gave ULK1 primary 10 and ASK1 inh -9.
`CC(N)(Cc1ccc(O)c(O)c1)C(=O)O` (centres undefined) gave ULK1 primary 85*.
`CNS(=O)(=O)c1ccccc1Nc1nc(Nc2ccc(N3CCOCC3)cc2OC)ncc1Br` gave ULK1 primary 91* and ASK1 inh -46.
CCCNc1nc(Nc2cccnc2)nc(OC)n1 was read as ULK1 primary 8 and ASK1 inh -25.
`Cc1cnc(Nc2ccccc2)nc1Nc1ccc(N2CCOCC2)cc1` gave ULK1 primary 30 and ASK1 inh 28.
Screening O=C(NCCN1CCOCC1)c1cnc(-c2ccc(N3CCOCC3)nc2)s1 returned ULK1 primary -3 and ASK1 inh -6.
CC(C)n1c(Nc2ccc(-n3ccnc3)cc2)nc2c(NCc3ccccc3)ncnc21 was read as ULK1 primary -6 and ASK1 inh -3.
CCN(CC)C(=O)C1CCCN(c2cccc(C(=O)NCCN3CCOCC3)n2)C1 (centres undefined) was read as ULK1 primary 1 and ASK1 inh -10.
OCCN1CCN(Cn2c(=S)n(CN3CCN(CCO)CC3)c3ccccc32)CC1 was read as ULK1 primary 3.
For Fc1cc(-c2ccnc(Nc3cccc(CN4CCOCC4)c3)n2)cc(N2CCOCC2)c1 the results were ULK1 primary 38 and ASK1 inh 17.
`Nc1nc(NCCN2CCOCC2)cc(Nc2ccc(N3CCOCC3)cc2)n1` gave ULK1 primary -3 and ASK1 inh -7.
Screening Clc1cnc(Nc2ccc(-n3cnc(N4CCOCC4)n3)cc2)nc1-c1cn[nH]c1 returned ULK1 primary 77* and ASK1 inh -33.
Cc1cnc(Nc2ccc(N3CCNCC3)cc2)cc1Nc1ccccc1C(N)=O was read as ULK1 primary 94* and ASK1 inh 3.
`Nc1cccc(-c2nc(NCCCN3CCCC3=O)c3ncn(Cc4ccc(C(F)(F)F)cc4)c3n2)c1` gave ULK1 primary -20 and ASK1 inh 4.
O=C(NCCO)C1CCN(c2ccc(Nc3ccc(C(F)(F)F)cc3)nn2)CC1 was read as ULK1 primary 46* and ASK1 inh -12.
`Cc1ncn(-c2ccc(Nc3ncc4cccc(-c5ccnn5C)c4n3)cc2)n1` gave ULK1 primary 52* and ASK1 inh -26.
`FC(F)(F)c1ccc(Nc2nc(Nc3ccc(N4CCOCC4)cc3)c3[nH]cnc3n2)cc1` gave ULK1 primary 29 and ASK1 inh 25.
For CN1CCN(c2ccc(-c3nc(NCc4cccc(C(F)(F)F)c4)c4[nH]cnc4n3)cc2)CC1 the results were ULK1 primary -7 and ASK1 inh 11.
Screening c1cc(-c2cn[nH]c2)cc(Nc2ccc(N3CCOCC3)cc2)n1 returned ULK1 primary 27 and ASK1 inh -2.
`CNC(=O)c1ccccc1Nc1nc(Nc2ccc(-n3cnc(N4CCOCC4)n3)cc2)ncc1Cl` gave ULK1 primary 36 and ASK1 inh -27.

Assay outcomes: PubChem BioAssay, The Scripps Research Institute Molecular Screening Center
